The campaign covered roughly 2,400 compounds. About 700 (29%) were called active.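 Rule for the calls: active = inhibition of at least 50%; inactive = the rest.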 The list is a sample of the results.

This assay deals with G-protein coupled receptor 183 (Homo sapiens) (UniProt P32249). The experiment in a line: repeat testing of EBI2 arrestin blockers – cell-based, single concentration, luminescence, 7a,25-OHC stimulation, confirmation (AID 651997). Particulars: EBI2 beta-arrestin luminescence, 7a,25-OHC antagonism; at 5 µM; stronger effect = higher value.
Chain of G-protein coupled receptor 183 (Homo sapiens) (P32249 whole entry, looked up): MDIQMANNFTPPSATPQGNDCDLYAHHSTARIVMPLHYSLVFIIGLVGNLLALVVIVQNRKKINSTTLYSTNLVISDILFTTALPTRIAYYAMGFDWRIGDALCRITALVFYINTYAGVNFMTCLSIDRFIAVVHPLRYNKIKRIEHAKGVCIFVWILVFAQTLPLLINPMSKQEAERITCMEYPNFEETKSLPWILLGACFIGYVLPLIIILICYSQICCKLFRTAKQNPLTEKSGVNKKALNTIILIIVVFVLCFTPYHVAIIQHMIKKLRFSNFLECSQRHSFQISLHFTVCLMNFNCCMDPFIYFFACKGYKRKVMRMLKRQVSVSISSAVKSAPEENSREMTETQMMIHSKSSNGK
Broadly, the inhibition is the drop in the measured response relative to a control, in per cent. Turning to `COc1ccc(NC(=O)N2CCC(Cc3ccccc3)CC2)cc1`, the inhibition was 55% (active). Take `CCOC(=O)C1CCN(C(=O)COc2cc(C)c(Br)c(C)c2)CC1`: the inhibition is 59% (active). With `COc1cccc(-c2cc(C(=O)N3CCN(c4ccccc4OC)CC3)no2)c1`, the inhibition was 42.9% (inactive).

Regarding `O=C(COc1ccc2ccccc2c1)N1CCN(C(=O)c2cccs2)CC1`, the inhibition was 61% (active). In the case of `Cc1nc2ccc(C(=O)N3CCN(c4ccccc4)CC3)cc2s1` it was 40.5% (inactive); in that of `O=C(CCNS(=O)(=O)c1ccccc1)NCCSc1ccc(Br)cc1`, 12.7% (inactive); in that of `O=C(COc1ccc(Cl)cc1)N1CCN(S(=O)(=O)c2ccc(Cl)cc2)CC1`, 72.8% (active). In the case of `Cc1ccc(CSCCNC(=O)CN(c2ccc(F)cc2)S(C)(=O)=O)cc1` it was 23.3% (inactive); in that of `O=C(c1cc2cc(F)ccc2[nH]1)N1CCN(c2ccc(F)cc2)CC1`, 43.5% (inactive); in that of `CCOC(=O)N1CCN(C(=O)COc2ccc(Br)cc2)CC1`, 75.6% (active). In the case of `Cc1ccc(S(=O)(=O)N2CCN(C(=O)CSc3cc(C)ccc3C)CC2)c(C)c1` it was 33.4% (inactive). As for `Cc1cccc(C)c1-n1nnnc1C(CCc1ccccc1)N1CCN(C/C=C/c2ccccc2)CC1` (stereo unspecified), the inhibition is 8.65% (inactive). As to `FC(F)(F)Oc1ccccc1C(c1nnnn1C1CCCCC1)N1CCN(C/C=C/c2ccccc2)CC1` (stereo unspecified), the inhibition is 23% (inactive).

For `O=C(NCCNc1ccc([N+](=O)[O-])cc1)c1cccc2c(Br)cccc12`, the inhibition is 38% (inactive).

Turning to `Fc1ccccc1/C=N/Nc1cc(N2CCCCC2)ncn1`, the inhibition was 55% (active). In the case of `Cc1ccc(OCCNC(=O)CCNS(=O)(=O)c2ccc(Br)cc2)cc1` it was 17.6% (inactive).

On to `O=C(COc1ccc2c(c1)CCC2)N1CCN(c2ccc(F)cc2)CC1`, for which the inhibition was 25% (inactive). In the case of `COc1ccc(C(c2nnnn2C2CCCC2)N2CCN(C/C=C/c3ccccc3)CC2)cc1` (stereo unspecified), the inhibition is 39.9% (inactive). In the case of `CCC1Nc2ncnc(N3CCN(c4ccccc4)CC3)c2N(Cc2ccc(Cl)cc2)C1=O` (stereo unspecified) it was 86.9% (active); in that of `O=C(NCCCc1ccccc1)C1CCC(=O)N(CCc2ccc(Cl)cc2)C1` (stereo unspecified), 41.6% (inactive).

Take `CC1(Cc2ccccc2C#N)C(=O)Nc2ccc(-c3ccc4[nH]ccc4c3)cc21` (stereo unspecified): the inhibition was 31.6% (inactive). The same measure for `Cc1ccc(S(=O)(=O)NCCNC(C)c2ccc(Br)cc2)cc1` (stereo unspecified): 9.45% (inactive); for `O=C(CSc1ccccc1)Nc1cc(Cl)ccc1Oc1ccccc1`: 45% (inactive); for `N#CC(=C1CCCC1)c1nc(-c2ccc(Cl)cc2)cs1`: 54.8% (active). The same measure for `O=C(/C=C/c1cccc(C(F)(F)F)c1)N1CCN(c2ccccn2)CC1`: 28.2% (inactive); for `COc1cccc(NC(=O)Cn2c3ccc(F)cc3c3nc4n(c(=O)c32)CCS4)c1`: 41.9% (inactive). The same measure for `COc1ccc(-c2cn(-c3ccc(OC)cc3)c(=S)[nH]2)cc1`: 68% (active); for `CCCCC(=O)N(C)c1c(CC)nc2c(OCc3ccc(Cl)cc3Cl)cccn12`: 35.5% (inactive). Turning to `COc1ccc(C(C(=O)NC2CCCCC2)N(C(=O)c2snc(C(N)=O)c2N)c2ccccc2OC)cc1` (stereo unspecified), the inhibition is 57% (active). In the case of `CCOc1ccc(CN(Cc2ccco2)S(=O)(=O)c2ccc(-n3cnnn3)c(OC)c2)cc1` it was 24.7% (inactive); in that of `COc1ccc(/C=N/N=C/c2c[nH]c(=O)c(C#N)c2Nc2ccccc2)cc1`, 79.2% (active). On to `CCN1CCN(C(=O)CSc2ccc(C)cc2)CC1`, for which the inhibition was 27.6% (inactive). For `COc1cc(/C=C(\C#N)C(=O)Nc2ccc3ccccc3c2)c([N+](=O)[O-])cc1OC`, the inhibition is 48.2% (inactive). For the molecule `COc1ccccc1N1CCN(C(=O)c2cc(=O)c3cc(C)ccc3o2)CC1`, the inhibition was 76% (active). In the case of `COc1ccc(C(=O)/C=C/c2ccc(OC3CSC3)cc2)cc1` it was 25.8% (inactive); in that of `O=C(COc1ccc(Cl)cc1)N1CCN(c2cccc(C(F)(F)F)c2)CC1`, 68% (active); in that of `CC(=O)/C(=N\Nc1ccc(Cl)cc1Cl)Sc1cccc2cccnc12`, 43.2% (inactive). As to `O=C(c1cc(=O)c2ccccc2o1)N1CCN(c2ccccc2)CC1`, the inhibition was 20.1% (inactive).

In the case of `COc1ccc(-c2cc(C3CCN(c4ncccc4[N+](=O)[O-])CC3)[nH]n2)cc1`, the inhibition is 32.3% (inactive). In the case of `Cc1ccc(N2CC(C(=O)Nc3ccc(S(=O)(=O)N4CCCC4)cc3)CC2=O)cc1C` (stereo unspecified) it was 34.7% (inactive); in that of `COc1ccc(-c2cc(NC=O)c3ncc(-c4cccc(C(=O)N(C)C)c4)n3c2)c(OC)c1`, 23.2% (inactive); in that of `Cc1cccc(N2CCN(C(=O)c3cc4c(=O)[nH]c5ccccc5c4n3C)CC2)c1C`, 75.1% (active). The same measure for `O=C(NCc1ccc(Cl)cc1)c1cc(=O)nc2sc(-c3ccccc3)nn12`: 36% (inactive).

`Fc1ccc(N2CCN(Cc3cnc(Oc4ccc(Br)cc4)s3)CC2)cc1`: the inhibition is 40.8% (inactive). In the case of `Cc1ccc(-n2ncc3c(=O)n(-c4ccc(C)c(C)c4)c(-c4ccco4)nc32)cc1` it was 16.7% (inactive); in that of `CC(C)N(Cc1ccccc1)C(=S)Nc1ccc(OC(F)F)cc1`, 24.2% (inactive); in that of `COc1ccc([C@H]2CC(=O)C=C(c3ccc(C)cc3)C2)cc1`, 56.3% (active). For `O=C(NCc1ccc(Cl)cc1)C1CCN(S(=O)(=O)c2cccs2)CC1`, the inhibition is 23% (inactive). In the case of `O=C(CCc1ccccc1)NNC(=O)COc1ccc(Cl)cc1` it was 17.4% (inactive); in that of `O=C(/C=C/c1cccc([N+](=O)[O-])c1)N1CCN(Cc2ccccc2)CC1`, 29.4% (inactive). In the case of `CCC(C)(C)NC(=O)c1cc([N+](=O)[O-])ccc1N1CCCCC1`, the inhibition is 42.4% (inactive). In the case of `N#Cc1ccc(C(c2nnnn2CCc2ccccc2)N2CCCCCC2)cc1` (stereo unspecified) it was 34.1% (inactive). The same measure for `COc1ccc(-n2c(Cc3cccn3C)nnc2SCC(=O)Nc2cc(C)cc(C)c2)cc1`: 7.81% (inactive); for `CN1CCc2ccccc2C1Cc1ccccc1NC(=O)c1sc2ccccc2c1Cl` (stereo unspecified): 14% (inactive). In the case of `Cc1cccc(OCC(O)CN2CCN(S(=O)(=O)c3ccc(C)cc3C)CC2)c1` (stereo unspecified) it was 35.6% (inactive); in that of `c1ccc(C(c2ccccc2)N2CCN(Cc3nnnn3C3CCCCC3)CC2)cc1`, 34% (inactive).

`COc1ccc2cc(C3=CC(=O)C[C@H](c4ccc5c(c4)OCO5)C3)ccc2c1`: the inhibition was 51.4% (active).

For `Cc1ccc2oc(=O)c3cnn(CC(=O)N4CCCCCC4)c3c2c1`, the inhibition is 31% (inactive). The same measure for `CC(=O)c1nn(-c2ccc(C)cc2)cc1C(=O)c1cccc(Br)c1`: 45.6% (inactive); for `CCN(CC(=O)NCc1cccs1)C(=O)/C=C/c1ccc(C)cc1`: 85.2% (active); for `O=C(c1cc2ccccc2o1)N1CCN(S(=O)(=O)c2ccc(Cl)s2)CC1`: 70.7% (active). The same measure for `O=C(Nc1ccc(S(=O)(=O)N2CCCCC2)cc1)C1CC(=O)N(c2ccc(F)cc2)C1` (stereo unspecified): 17.5% (inactive); for `Cc1cs/c(=N\N=C\c2ccc(O)cc2)n1Cc1ccco1`: 34.7% (inactive); for `O=C(/C=C/c1ccc(Cl)cc1)N1CCN(c2ccccc2[N+](=O)[O-])CC1`: 88.6% (active). For the molecule `Cc1ccc(-c2nn(-c3ccccc3)cc2/C=C/C(=O)Nc2cccc(S(N)(=O)=O)c2)cc1`, the inhibition is 25.3% (inactive). In the case of `N#Cc1ccc(C2=CC(=O)C[C@H](c3ccc(Cl)cc3)C2)cc1` it was 53.7% (active). In the case of `CCOc1ccc(C(C)=O)cc1COC(=O)c1cnc(Cl)c(Cl)c1` it was 14.3% (inactive); in that of `Cc1cc(C)c2c(=O)n3c(nc2c1)C(CC(C)C)NC(=O)c1cc2ccccc2cc1-3` (stereo unspecified), 61.4% (active); in that of `O=C(C(c1ccccc1)c1ccccc1)N1CCN(CC(O)COc2ccccc2)CC1` (stereo unspecified), 15.3% (inactive). The same measure for `Cc1ccc(OCC(=O)N2CCN(C(=O)c3cccnc3)CC2)cc1`: 17.6% (inactive); for `O=C(Nc1ncc2c(n1)CC(c1ccco1)CC2=O)c1ccc(Cl)cc1` (stereo unspecified): 10.5% (inactive).

For the molecule `O=C(c1ccc(-n2cnnn2)cc1)N1CCN(C(c2ccccc2)c2ccccc2)CC1`, the inhibition was 55.9% (active). For `Cc1cc(OCCOc2cccc3cccnc23)c(C)cc1Cl`, the inhibition is 38.3% (inactive). The same measure for `COc1ccc(/C=C/C(=O)c2ccc(OC)cc2O)cc1`: 41.6% (inactive).

On to `Cc1ccc2oc(=O)c3cnn(CC(=O)N(Cc4ccco4)C4CCCCC4)c3c2c1`, for which the inhibition was 76.3% (active). The same measure for `O=C(NNC(=O)c1ccc2ccccc2c1)c1ccc(Cl)cc1`: 26.7% (inactive). The same measure for `Cc1ccc(OCC(=O)N2CCN(S(=O)(=O)c3ccc(Cl)s3)CC2)cc1C`: 79% (active); for `CCCCN=C1C([N+](=O)[O-])=CC=C2C1=NC1(CCCCC1)N2O`: 38.6% (inactive); for `Cc1cc(Cl)c2oc(C(=O)N3CCC(O)(c4ccccc4)CC3)c(C)c2c1`: 43.3% (inactive). Take `COc1ccccc1CCNC(=O)C1CCN(C(=O)/C=C/c2ccccc2)CC1`: the inhibition is 64.2% (active). Take `Cc1cc(OCC(=O)N2CCN(c3ncccn3)CC2)ccc1Cl`: the inhibition was 50.9% (active). As to `O=c1[nH]c(CN2CCN(S(=O)(=O)c3ccc4c(c3)OCCO4)CC2)nc2sc3c(c12)CCCC3`, the inhibition was 27.9% (inactive). In the case of `CCOC(=O)N1CCN(C(=O)CSc2ccc(Cl)cc2)CC1` it was 80.2% (active); in that of `COc1ccc(Nc2cc(Sc3ccc(OC)cc3)ncn2)cc1`, 25.1% (inactive); in that of `O=C(c1cc2ccccc2s1)N1CCN(c2ccccn2)CC1`, 55.7% (active). The same measure for `Cc1ccc(SCC(=O)N2CCN(c3ccc(F)cc3)CC2)cc1`: 33.8% (inactive). The same measure for `Cc1cccc(NC(=O)CN2CCN(C(=O)C3CCN(C(=O)/C=C/c4ccccc4)CC3)CC2)c1C`: 45% (inactive); for `Cc1ccc(S(=O)(=O)N2CCN(CC(=O)N/N=C/c3ccc(Br)s3)CC2)cc1`: 41.9% (inactive).

Consider `O=C(CC(c1ccccc1)c1ccccc1)NCC(O)c1ccc([N+](=O)[O-])cc1` (stereo unspecified), for which the inhibition was 32.1% (inactive). Regarding `COc1ccc(OC)c(C(=O)c2coc3ccc(O)c(CN4CCOCC4)c23)c1`, the inhibition is 22.3% (inactive). The same measure for `COc1ccc(N(CC(=O)Nc2cc(OC)ccc2OC)S(=O)(=O)c2c(C)noc2C)cc1`: 21.2% (inactive).

The record behind these values is PubChem BioAssay AID651997 (Sanford-Burnham Center for Chemical Genomics, 2013).
